Measurements: PubChem BioAssay
Active and inactive are the calls of the source.

Assays:
[1] = optical density shifts of acrAB sulA E. coli – strain DRC41, OD650, 48 h, E. coli filamentation inducer project, primary screen (AID 1152); details: higher = more signal, called active from +8 up or from −8 down;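 also: E. coli MC1000 strain DRC41 lacking acrAB efflux pump and sulA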
[2] = probe aLefty1 binding on compound microarray – biochemical, small-molecule microarray, 635/667 nm fluorescence, primary screen (AID 1153); details: higher = more signal;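 also: score merges spot fluorescence with signal-to-noise ratio from the scanned slide images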
[3] = plasmodial surface anion channel blockers, osmotic lysis – cell-based, P. falciparum Indochina, OD700, 1 h, primary screen (AID 1154); details: P. falciparum Indochina infected RBC osmotic lysis, higher = more signal, called active from +8 up or from −8 down
[4] = plasmodial surface anion channel blockers, osmotic lysis – cell-based, P. falciparum Indochina, OD700, 2 h, primary screen (AID 1155);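 also: lysis reports solute entry through the parasite surface anion channel PSAC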; details: P. falciparum Indochina infected erythrocytes, higher = more signal, called active from +8 up or from −8 down
[5] = changes in parasitized red cell lysis, either direction – P. falciparum Indochina, OD700, 3 h, PSAC antagonist project, primary screen (AID 1156); details: P. falciparum-infected erythrocytes, osmotic lysis, higher = more signal, called active from +8 up or from −8 down
[6] = plasmodial surface anion channel blockers, osmotic lysis – cell-based, P. falciparum Indochina, OD700, 18 h, primary screen (AID 1157); details: P. falciparum Indochina infected erythrocytes, osmotic lysis OD700, 18 h; higher = more signal, called active from +8 up or from −8 down
[7] = S6 kinase pathway phospho-S6 level changes – cell-based, A549, cytoblot, luminescence, serum-stimulated, primary screen (AID 1158); details: 5 h, higher = more signal;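 also: serum-stimulated A549 lung adenocarcinoma cells; signal is phosphorylated S6 detected by cytoblot immunostaining with HRP secondary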
[8] = target: NADPH oxidase 2 (Homo sapiens) (UniProt P04839); assay: compounds shifting NOX2 Amplex Red fluorescence – cell-based, HEK293-NOX2, PMA-stimulated, NOX inhibitor project, primary screen (AID 1159); details: 45 min, higher = more signal, called active from +8 up or from −8 down; also: test concentration not given here
[9] = target: NADPH oxidase 4 (Homo sapiens) (UniProt Q9NPH5); assay: compounds shifting NOX4 Amplex Red fluorescence – cell-based, HEK293-NOX4, tetracycline-induced, NOX inhibitor project, primary screen (AID 1160); details: HEK293-NOX4, Amplex Red H2O2 fluorescence, 45 min; higher = more signal, called active from +8 up or from −8 down
[10] = target: NADPH oxidase 5 (Homo sapiens) (UniProt Q96PH1); assay: compounds shifting NOX5 Amplex Red fluorescence – cell-based, HEK293-NOX5, NOX inhibitor project, primary screen (AID 1161); details: HEK293-NOX5, ionomycin, 45 min, higher = more signal
Chain of NADPH oxidase 5 (Homo sapiens) (Q96PH1 whole entry, looked up): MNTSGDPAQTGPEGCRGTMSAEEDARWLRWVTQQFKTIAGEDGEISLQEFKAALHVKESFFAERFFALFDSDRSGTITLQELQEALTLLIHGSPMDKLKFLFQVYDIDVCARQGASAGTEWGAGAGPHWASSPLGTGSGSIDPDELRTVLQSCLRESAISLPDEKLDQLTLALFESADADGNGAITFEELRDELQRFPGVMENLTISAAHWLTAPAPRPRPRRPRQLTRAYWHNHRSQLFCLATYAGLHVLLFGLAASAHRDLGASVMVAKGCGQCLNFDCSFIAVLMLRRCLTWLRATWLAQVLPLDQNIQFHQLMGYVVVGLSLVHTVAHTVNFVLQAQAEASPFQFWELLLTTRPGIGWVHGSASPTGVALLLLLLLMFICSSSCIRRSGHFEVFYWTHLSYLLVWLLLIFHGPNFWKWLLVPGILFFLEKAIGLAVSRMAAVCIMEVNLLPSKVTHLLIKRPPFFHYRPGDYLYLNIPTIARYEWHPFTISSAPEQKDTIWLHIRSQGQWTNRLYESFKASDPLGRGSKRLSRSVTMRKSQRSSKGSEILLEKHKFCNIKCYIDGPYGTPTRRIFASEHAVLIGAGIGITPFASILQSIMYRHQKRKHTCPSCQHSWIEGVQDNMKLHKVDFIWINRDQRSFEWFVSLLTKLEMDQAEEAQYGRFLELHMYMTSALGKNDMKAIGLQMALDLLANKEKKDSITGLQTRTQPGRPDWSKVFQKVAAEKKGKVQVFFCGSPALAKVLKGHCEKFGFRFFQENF

Chain of NADPH oxidase 2 (Homo sapiens) (P04839 whole entry, looked up): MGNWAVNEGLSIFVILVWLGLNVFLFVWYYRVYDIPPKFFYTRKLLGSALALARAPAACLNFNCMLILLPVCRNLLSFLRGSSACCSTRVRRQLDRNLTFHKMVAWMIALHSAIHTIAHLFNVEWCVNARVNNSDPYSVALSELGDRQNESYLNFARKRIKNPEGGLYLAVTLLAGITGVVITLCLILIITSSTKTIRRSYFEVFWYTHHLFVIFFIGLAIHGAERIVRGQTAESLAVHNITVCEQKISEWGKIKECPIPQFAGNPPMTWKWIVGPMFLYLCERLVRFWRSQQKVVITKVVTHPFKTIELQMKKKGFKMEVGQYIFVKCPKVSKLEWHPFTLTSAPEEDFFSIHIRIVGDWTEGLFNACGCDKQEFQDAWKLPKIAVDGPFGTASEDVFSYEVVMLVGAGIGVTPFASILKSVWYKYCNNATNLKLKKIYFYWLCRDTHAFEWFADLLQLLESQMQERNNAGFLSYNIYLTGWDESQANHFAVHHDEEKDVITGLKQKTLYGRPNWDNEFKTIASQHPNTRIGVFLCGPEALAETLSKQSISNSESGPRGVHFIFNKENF
Chain of NADPH oxidase 4 (Homo sapiens) (Q9NPH5 whole entry, looked up): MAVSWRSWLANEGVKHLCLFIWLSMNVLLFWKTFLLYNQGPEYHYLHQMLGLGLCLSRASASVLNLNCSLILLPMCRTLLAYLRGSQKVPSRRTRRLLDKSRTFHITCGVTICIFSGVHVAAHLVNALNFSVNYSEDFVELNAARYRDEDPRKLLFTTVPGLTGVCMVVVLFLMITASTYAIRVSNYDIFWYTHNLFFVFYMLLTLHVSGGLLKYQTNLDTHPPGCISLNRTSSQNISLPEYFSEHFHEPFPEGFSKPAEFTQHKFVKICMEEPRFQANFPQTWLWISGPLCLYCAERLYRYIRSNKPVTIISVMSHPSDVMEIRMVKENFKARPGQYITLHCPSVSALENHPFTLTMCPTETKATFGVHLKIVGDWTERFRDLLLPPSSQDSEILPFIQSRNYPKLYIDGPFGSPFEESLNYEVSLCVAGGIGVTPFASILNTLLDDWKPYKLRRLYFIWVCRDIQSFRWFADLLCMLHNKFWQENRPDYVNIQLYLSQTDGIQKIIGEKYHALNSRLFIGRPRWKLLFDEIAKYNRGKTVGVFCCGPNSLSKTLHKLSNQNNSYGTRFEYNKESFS

SMILES	z-score [1]	composite z-score [2]	z-score [3]	z-score [4]	z-score [5]	z-score [6]	z-score [7]	z-score [8]	z-score [9]	z-score [10]
COCCOC(=O)N1C(=O)[C@@]2(c3cc(C#CCCO)ccc31)[C@H](c1ccc(O)cc1)N1[C@H](c3ccccc3)[C@H](c3ccccc3)OC(=O)[C@H]1[C@@H]2C(=O)NC[C@H](O)c1ccccc1	1.49 (inactive)	-0.218	3.31 (inactive)	1.19 (inactive)	0.624 (inactive)	0.555 (inactive)	0.0833	0.878 (inactive)	0.521 (inactive)	-0.0839
CC(C)(C)OC(=O)CC[C@]1(C(=O)N2CCOCC2)COC(c2ccc(OCCCO)cc2)=N1	1.54 (inactive)	0.0429	20.8 (active)	4.54 (inactive)	0.384 (inactive)	1.18 (inactive)	0.359	-1.16 (inactive)	0.324 (inactive)	-1.06
C=CCNC(=O)[C@H]1[C@@H]2C(=O)O[C@@H](c3ccccc3)[C@@H](c3ccccc3)N2[C@@H](c2ccc(OCCO)cc2)[C@]12C(=O)N(C(=O)OCCOC)c1ccc(C#CCNC(N)=O)cc12	0.33 (inactive)	0.298	2.53 (inactive)	0.666 (inactive)	1.09 (inactive)	0.83 (inactive)	0.387	1.76 (inactive)	1.44 (inactive)	0.12
COc1cc(CO)cc(I)c1O[C@H]1C=C(C(=O)NCCO)C[C@@H](N(CCN2CCOCC2)C(=O)C2CCCO2)[C@@H]1O (stereo not given in full)	2.39 (inactive)	-0.245	0.961 (inactive)	-0.339 (inactive)	0.483 (inactive)	0.108 (inactive)	0.545	-0.842 (inactive)	0.225 (inactive)	0.235
COCCCNC(=O)[C@]1(Cc2ccccc2CN=[N+]=[N-])N=C(c2ccc(OCCCO)cc2)O[C@@H]1c1ccccc1N=[N+]=[N-]	0.913 (inactive)	0.87	33.7 (active)	31.2 (active)	1.91 (inactive)	8.54 (active)	0.0038	-0.713 (inactive)	1.06 (inactive)	1.42
CN1C2C=C(c3ccc(CO)cc3)C(C3C(=O)N(C(N)=O)C(=O)C32)C1C1CC1 (stereo not given)	0.149 (inactive)	-0.104	0.944 (inactive)	0.411 (inactive)	-0.103 (inactive)	0.0864 (inactive)	-0.0656	-1.57 (inactive)	-1.29 (inactive)	-0.739
CC(C)[Si]1(C(C)C)OCc2cc(-c3ccc(-c4ccc(Cl)c(Cl)c4)o3)nc(-c3ccc(Oc4ccccc4)cc3)c21	-1.08 (inactive)	-0.21	1.88 (inactive)	0.352 (inactive)	0.0032 (inactive)	0.533 (inactive)	-0.203	-4.58 (inactive)	0.169 (inactive)	-1.54
Cc1ccc(N2C(=O)c3ccccc3[C@@H](C(=O)NCCN3CCOCC3)[C@@H]2c2ccc(CO)cc2)nc1	0.279 (inactive)	-0.303	0.443 (inactive)	-0.229 (inactive)	-0.319 (inactive)	0.155 (inactive)	-0.334	0.335 (inactive)	-0.36 (inactive)	-1.86
Cc1ccc(S[C@]2(C(=O)NC(C)C)CC(=O)N(Cc3ccccc3)[C@@H]2c2ccc(CO)cc2I)cc1	0.214 (inactive)	0.164	5.59 (inactive)	0.654 (inactive)	0.59 (inactive)	0.231 (inactive)	-0.35	0.671 (inactive)	-0.818 (inactive)	1.76
CC1C2C(CCCO)=CC(C3C(=O)N(C)C(=O)C23)N1Cc1cccc(OC(F)(F)F)c1 (stereo not given)	0.337 (inactive)	-0.0083	1.38 (inactive)	0.938 (inactive)	1.07 (inactive)	0.528 (inactive)	1.04	0.733 (inactive)	-0.702 (inactive)	0.455
CN(C)C(=O)[C@]1(CCS(=O)(=O)c2ccccc2)N=C(c2ccc(OCCCO)cc2)O[C@@H]1c1ccccc1CN=[N+]=[N-]	0.0558 (inactive)	0.342	25.5 (active)	14.6 (active)	1.47 (inactive)	1.57 (inactive)	0.131	-0.163 (inactive)	2.09 (inactive)	-0.658
C=C(CCCC)/C(=C/C[C@@H](OC(C)=O)c1ccc(OCCO)cc1)c1cc(C(=O)OC)ccc1OC	-0.195 (inactive)	-0.0518	23.7 (active)	6.34 (inactive)	1.86 (inactive)	1.19 (inactive)	-0.265	-0.958 (inactive)	-1.43 (inactive)	-1.98
COC(=O)C[C@H]1O[C@]2(C(=O)N(C)c3ccccc32)[C@@H](C)[C@@H]1[Si](C)(C)c1ccccc1	-0.297 (inactive)	0.151	1.48 (inactive)	0.405 (inactive)	1.1 (inactive)	0.0591 (inactive)	0.252	0.767 (inactive)	0.176 (inactive)	-1.11
